Where a name gives a salt, the structure may show the parent alone.
Tested on: hN + hpA co-culture (H1 iNGN2 human neurons + human primary astrocytes)
Test: presynaptic density (SYNAPSIN1 puncta per MAP2 neurite area), Z-score vs DMSO controls; higher = more presynaptic puncta (synapse-promoting)
Details: 3 µM; 72 h
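Note: immunostained co-cultures imaged by high-content microscopy, Z-score per plate against mean and SD of 0.1% DMSO wells, compounds added on differentiation day 18, analysed day 21.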

## Nc1nc(CC(=O)Nc2ccc(CCNC[C@H](O)c3ccccc3)cc2)cs1 [Mirabegron]
  presynaptic density (Z-score): -0.111

## CS(=O)(=O)N1CCN(Cc2cc3nc(-c4cccc5[nH]ncc45)nc(N4CCOCC4)c3s2)CC1 [GDC 0941 bismesylate]
  presynaptic density (Z-score): 1.26

## Cc1cn([C@H]2C=C[C@@H](CO)O2)c(=O)[nH]c1=O [Stavudine (d4T)]
  presynaptic density (Z-score): 0.723

## O=C(NCc1ccccc1)c1csc(Nc2ccncn2)n1 [Thiazovivin]
  presynaptic density (Z-score): 0.74

## NS(=O)(=O)C#Cc1ccccc1 [2-Phenylethynesulfonamide]
  presynaptic density (Z-score): 0.148

## OC(CC1c2ccccc2-c2cncn21)C1CCCCC1 (stereo not given)
  presynaptic density (Z-score): 0.156

## O=C(NOC[C@H](O)CO)c1ccc(F)c(F)c1Nc1ccc(I)cc1F
  presynaptic density (Z-score): -0.369

## O=C(O)c1cccc(-c2noc(-c3ccccc3F)n2)c1 [Ataluren (PTC124)]
  presynaptic density (Z-score): -0.0102

## CC#CCn1c(N2CCC[C@@H](N)C2)nc2c1c(=O)n(Cc1nc(C)c3ccccc3n1)c(=O)n2C [Linagliptin]
  presynaptic density (Z-score): 0.688

## O=C(O)c1ccc(Nc2ncc3c(n2)-c2ccc(Cl)cc2C(c2c(F)cccc2F)=NC3)cc1
  presynaptic density (Z-score): -0.286

## CC[C@H](NC(=O)[C@H](C)NC)C(=O)N1C[C@@H](O)C[C@H]1Cc1c(-c2[nH]c3cc(F)ccc3c2C[C@@H]2C[C@H](O)CN2C(=O)[C@H](CC)NC(=O)[C@H](C)NC)[nH]c2cc(F)ccc12 [Birinapant]
  presynaptic density (Z-score): 0.314

## O=C(O)/C=C/c1ccc(Cn2ccnc2)cc1 [Ozagrel]
  presynaptic density (Z-score): -0.554

## Cc1ccc(NC(=O)c2ccc(CN3CCN(C)CC3)cc2)cc1Nc1nccc(-c2cccnc2)n1 [Gleevec (Imatinib)]
  presynaptic density (Z-score): -0.283

## CCOC(=O)CCNc1cc(N2CCc3ccccc3CC2)nc(-c2ccccn2)n1
  presynaptic density (Z-score): -3.3

## C[C@@H]1C(=O)O[C@H]2C[C@@]34[C@H]5C[C@@H](C(C)(C)C)[C@]36[C@@H](OC(=O)[C@@H]6O)O[C@@]4(C(=O)O5)[C@]21O
  presynaptic density (Z-score): -0.498

## Cc1c(Cc2ccc3ccccc3n2)c2cc(F)ccc2n1CC(=O)O
  presynaptic density (Z-score): -1.02

## CN(C)CCCCC(=O)Nc1ccc(NC(=S)NC(=O)c2ccc(C(C)(C)C)cc2)cc1 [Tenovin-6]
  presynaptic density (Z-score): -0.671

## COc1ccc2c(c1)c(CC(=O)N1CCOCC1)c(C)n2C(=O)c1ccc(Cl)cc1
  presynaptic density (Z-score): -0.448

## C[C@]1(O)C[C@@H](c2nc(-c3ccc4ccc(-c5ccccc5)nc4c3)c3c(N)nccn32)C1 [OSI-906 (Linsitinib)]
  presynaptic density (Z-score): 0.349

## O=C1C(=O)N(Cc2ccc(Cl)c(Cl)c2)c2ccccc21 [1-[(3 4-Dichlorophenyl)methyl]-1H-indole-2 3-dione]
  presynaptic density (Z-score): -0.359

## O=c1ncn2nc(Sc3ccc(F)cc3F)ccc2c1-c1c(Cl)cccc1Cl
  presynaptic density (Z-score): 0.626

## COc1cc(-c2ncn(/C=C\C(=O)OC(C)C)n2)cc(C(F)(F)F)c1
  presynaptic density (Z-score): -0.959

## CC(=O)Nc1nc2c(Oc3cc(-c4ccc(C(F)(F)F)cc4)ncn3)cccc2s1
  presynaptic density (Z-score): 0.208

## O=C(Nc1nc2cccc(-c3ccc(CN4CCS(=O)(=O)CC4)cc3)n2n1)C1CC1 [Filgotinib (GLPG0634)]
  presynaptic density (Z-score): -0.645

## COc1cccc2c1C(=O)c1c(O)c3c(c(O)c1C2=O)C[C@@](O)(C(C)=O)C[C@@H]3O[C@H]1C[C@H](N)[C@H](O)[C@H](C)O1 [Daunorubicin HCl]
  presynaptic density (Z-score): 0.0215

## Cc1[nH]c(/C=C2\C(=O)Nc3ccc(S(=O)(=O)N(C)c4cccc(Cl)c4)cc32)c(C)c1C(=O)N1CCN(C)CC1
  presynaptic density (Z-score): 0.365

## COc1ccc2cccc(CCNC(C)=O)c2c1 [Agomelatine]
  presynaptic density (Z-score): -0.284

## CN1CCC(CNc2ccc3ncc(-c4cccc(OC(F)(F)F)c4)n3n2)CC1
  presynaptic density (Z-score): -2.44

## NC(=O)c1cccc(-c2cccc(OC(=O)NC3CCCCC3)c2)c1
  presynaptic density (Z-score): -1.17

## C[C@]12CC[C@@H]3c4ccc(O)cc4C[C@@H](CCCCCCCCC[S+]([O-])CCCC(F)(F)C(F)(F)F)[C@H]3[C@@H]1CC[C@@H]2O (stereo not given in full) [Fulvestrant]
  presynaptic density (Z-score): -0.41

## NCc1c[nH]c(=S)n1C1CCc2c(F)cc(F)cc2C1 [(R)-Nepicastat HCl]
  presynaptic density (Z-score): 0.738

## OCCOc1ccc(/C(=C(/CCCl)c2ccccc2)c2ccccc2)cc1 [Ospemifene]
  presynaptic density (Z-score): -0.588

## CCCN[C@H]1CCc2nc(N)sc2C1 [Pramipexole]
  presynaptic density (Z-score): 0.794

## CC(C(O)c1ccc(O)cc1)N1CCC(Cc2ccccc2)CC1 (stereo not given) [Ifenprodil Tartrate_Selleck]
  presynaptic density (Z-score): -0.233

## Cc1cc([C@@H](C)Nc2ccccc2C(=O)O)c2nc(N3CCOCC3)cc(=O)n2c1
  presynaptic density (Z-score): -0.243

## S=C=Nc1cccc(NC(=S)NCCCCNC(=S)Nc2cccc(N=C=S)c2)c1
  presynaptic density (Z-score): 0.95

## O=C(NOCC1CC1)c1ccc(F)c(F)c1Nc1ccc(I)cc1Cl
  presynaptic density (Z-score): -0.102

## COc1cc2c(Nc3ccc(NC(=O)c4ccccc4)cc3)ncnc2cc1OCCCN1CCOCC1
  presynaptic density (Z-score): -1.71

## CC(C)(C#N)c1cc(Cn2cncn2)cc(C(C)(C)C#N)c1
  presynaptic density (Z-score): -0.628

## CCOC(=O)C1=C(C)NC(C)=C(C(=O)OC)C1c1cccc(Cl)c1Cl (stereo not given) [Felodipine]
  presynaptic density (Z-score): -1.18

## CC(C)OC(=O)OCOP(=O)(CO[C@H](C)Cn1cnc2c(N)ncnc21)OCOC(=O)OC(C)C [Tenofovir Disoproxil Fumarate]
  presynaptic density (Z-score): 0.611

## COc1ccc2cc([C@H](C)C(=O)O)ccc2c1 [Naproxen]
  presynaptic density (Z-score): -1.04

## Cc1c(NC(=O)c2ccc(C(C)(C)C)cc2)cccc1-c1cn(C)c(=O)c(Nc2ccc(C(=O)N3CCOCC3)cc2)n1
  presynaptic density (Z-score): 0.702

## CC(C)c1cc(-c2n[nH]c(=O)n2-c2ccc3c(ccn3C)c2)c(O)cc1O [Ganetespib (STA-9090)]
  presynaptic density (Z-score): 2.03

## CC(C)C[C@H](NC(=O)[C@H](Cc1ccccc1)NC(=O)c1cnccn1)B(O)O [Bortezomib (PS-341)]
  presynaptic density (Z-score): -3.27

## NC1(c2ccc(-c3nc4ccn5c(=O)[nH]nc5c4cc3-c3ccccc3)cc2)CCC1
  presynaptic density (Z-score): -1.01

## CC(C)[C@H](O)C(=O)N[C@@H](C)C(=O)N[C@@H]1C(=O)N(C)CCc2ccccc21
  presynaptic density (Z-score): -0.185

## Nc1nc(N)c2nc(-c3cccc(O)c3)c(-c3cccc(O)c3)nc2n1
  presynaptic density (Z-score): 1.05

## C=C[C@@]1(C)CC(=O)[C@]2(O)[C@@]3(C)[C@@H](O)CCC(C)(C)[C@@H]3[C@H](O)[C@H](OC(C)=O)[C@@]2(C)O1 [Forskolin]
  presynaptic density (Z-score): 0.455

## CC(C)(C)c1cnc(CSc2cnc(NC(=O)C3CCNCC3)s2)o1
  presynaptic density (Z-score): -3.77

## CC(C)n1c(/C=C/C(O)CC(O)CC(=O)O)c(-c2ccc(F)cc2)c2ccccc21 (stereo not given) [Fluvastatin Sodium]
  presynaptic density (Z-score): 1.53

## Nc1cccc2c1C(=O)N(C1CCC(=O)NC1=O)C2=O (stereo not given) [Pomalidomide]
  presynaptic density (Z-score): 0.469

## CO[C@H]1C[C@@H]2CC[C@@H](C)[C@@](O)(O2)C(=O)C(=O)N2CCCC[C@H]2C(=O)O[C@H]([C@H](C)C[C@@H]2CC[C@@H](OCCO)[C@H](OC)C2)CC(=O)[C@H](C)/C=C(\C)[C@@H](O)[C@@H](OC)C(=O)[C@H](C)C[C@H](C)/C=C/C=C/C=C/1C [Everolimus (RAD001)]
  presynaptic density (Z-score): -1.63

## O=C(Nc1ccc(S(=O)(=O)Nc2ccccc2Cl)c(Cl)c1)c1ccccn1
  presynaptic density (Z-score): -0.71

## C=C1C(=O)OC2C=C(C)CCC=C(C)CCC12 (stereo not given)
  presynaptic density (Z-score): 0.309

## CC(C)C[C@H](NC(=O)[C@@H](NC(=O)c1cccc(-c2ccccc2)n1)[C@@H](C)O)B(O)O
  presynaptic density (Z-score): -3.12

## COc1cc2c(N3CCN(C(=O)Nc4ccc(OC(C)C)cc4)CC3)ncnc2cc1OCCCN1CCCCC1
  presynaptic density (Z-score): -0.158

## CCN(Cc1ccncc1)C(=O)C(CO)c1ccccc1 (stereo not given) [Tropicamide]
  presynaptic density (Z-score): -0.597

## C#CCC(Cc1cnc2nc(N)nc(N)c2n1)c1ccc(C(=O)N[C@@H](CCC(=O)O)C(=O)O)cc1 (stereo not given in full) [Pralatrexate]
  presynaptic density (Z-score): 0.0678

## COC1CCN(C(=O)c2cc(Cc3n[nH]c(=O)c4ccccc34)ccc2F)CC1
  presynaptic density (Z-score): 0.144

## C#CCN[C@@H]1CCc2ccccc21 [Rasagiline Mesylate]
  presynaptic density (Z-score): 0.0894

## Oc1ccc2ccccc2c1SSc1c(O)ccc2ccccc12 [1-1-Dithiodi-2-naphthtol]
  presynaptic density (Z-score): -0.787

## CN1CCC[C@@H]1CCO[C@](C)(c1ccccc1)c1ccc(Cl)cc1 [Clemastine]
  presynaptic density (Z-score): -0.781

## C#Cc1cccc(Nc2ncnc3cc(OCCOC)c(OCCO)cc23)c1
  presynaptic density (Z-score): -0.577

## CC(=O)c1cc([N+](=O)[O-])c(Sc2ccc(F)cc2F)s1
  presynaptic density (Z-score): 0.25
